Test results taken from PubChem BioAssay (NCI).
Compounds without any hit were thinned out: in the full panel of roughly 79,000, 15% have a hit. Calls of active or inactive are those of the source. No stated cut-off is given here; in the data, active means growth inhibition above about 70%; inactive means the rest.

Key:
[1] = NCI Yeast Anticancer Drug Screen. Data for the rad50 strain (AID 155);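 further: 0% = growth of vehicle-only cultures of the same strain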; conditions: S. cerevisiae rad50 strain growth inhibition; at 50.0 µM; stronger effect = higher value
Summary of the method: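 Cells are treated with compound, grown, and their growth is then scored against vehicle-only cultures of the same repair-deficient yeast strain.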

[2] = NCI Yeast Anticancer Drug Screen. Data for the mec2-1 strain (AID 157); conditions: S. cerevisiae mec2-1 strain, at 50.0 µM, stronger effect = higher value
Summary of the method: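 Mutant yeast (mec2-1) grown with compound; growth inhibition relative to vehicle control reported.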

[3] = NCI Yeast Anticancer Drug Screen. Data for the sgs1 mgt1 strain (AID 161);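 further: 0% = growth of cultures given vehicle only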; conditions: S. cerevisiae sgs1 mgt1 strain, at 50.0 µM, stronger effect = higher value
Summary of the method: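 Compounds are added to genetically altered yeast, and growth is compared with cultures given vehicle alone to give percent inhibition.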

[4] = NCI Yeast Anticancer Drug Screen. Data for the cln2 rad14 strain (AID 165);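 further: 0% = growth equal to vehicle treated cultures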; conditions: S. cerevisiae cln2 rad14 strain, at 50.0 µM, stronger effect = higher value
Summary of the method: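 Readout is yeast growth inhibition versus vehicle-treated controls, using a strain with cln2 and rad14 alterations exposed to compound.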

[5] = NCI Yeast Anticancer Drug Screen. Data for the bub3 strain (AID 167); conditions: S. cerevisiae bub3 mutant strain, at 50.0 µM, stronger effect = higher value
Summary of the method: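 Part of a panel of yeast mutants defective in DNA damage repair or cell cycle regulation. Each strain is grown with compound, and inhibition is calculated relative to solvent-treated cultures.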

[6] = NCI Yeast Anticancer Drug Screen. Data for the mlh1 rad18 strain (AID 175); conditions: S. cerevisiae mlh1 rad18 strain growth inhibition; at 50.0 µM; stronger effect = higher value
Summary of the method: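 Genetically defined yeast (DNA repair-deficient) exposed to compounds; growth inhibition determined relative to vehicle.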

Measured: growth inhibition

CC(=O)N(C)O
inactive: [1] 21.2% | [2] 17.4% | [3] -4.05% | [4] -5.85% | [5] -19.9% | [6] -0.4%

Nc1nc2c(C(=O)c3cccs3)nnn2c2cccc(Cl)c12
inactive: [1] -21.1% | [2] -21.1% | [3] -21.9% | [4] -12.2% | [5] -14.8% | [6] -2.25%

Nc1nc(Nc2ccccc2)c2ncn(C3OC(CO)C(O)C3O)c2n1 (configuration not stated)
inactive: [1] 12.7% | [2] 1.25% | [3] 0.25% | [4] -1.35% | [5] 3.6% | [6] -12.3%

O=C(CCc1ccc(O)c(O)c1)NCCc1cc(O)cc(O)c1
inactive: [1] 23.1% | [2] -23.9% | [3] -26.8% | [4] -4.95% | [5] -42.5% | [6] -52.5%

C=C[C@]1(O)CCC[C@]2(C)C(=O)CCC12C (some centres not stated)
inactive: [1] -2.8% | [2] -21.9% | [3] -19.2% | [4] 10.8% | [5] -22.2% | [6] -31.9%

CCN(CC)CCNC(=O)c1c(C)cc(C)cc1C
inactive: [1] -5.1% | [2] 0.2% | [3] -0.3% | [4] -53.2% | [5] -1.95% | [6] 10.8%

S=C(Cc1cccnc1)N1CCOCC1
inactive: [1] -7.85% | [2] 41.5% | [3] 8.2% | [4] -27.9% | [5] 5.15% | [6] 45.5%

Fc1ccccc1-c1ccccc1
inactive: [1] -26.4% | [2] -1.5% | [3] -13.5% | [4] -37.5% | [5] -10.8% | [6] -11.2%

O=C(O)C1CCCCCC1
inactive: [1] 7.45% | [2] 0.65% | [3] 1.8% | [4] -2.55% | [5] 8.65% | [6] 2%

C=C1C(=O)N2CCc3c([nH]c4ccccc34)[C@H]2C[C@@H]1CO
inactive: [1] 5.4% | [2] 2.4% | [3] 4.2% | [4] 5% | [5] 7.05% | [6] 10.8%

Cc1ccc(S(=O)(=O)NCc2cccc([N+](=O)[O-])c2)cc1
inactive: [1] 6.25% | [2] -15.8% | [3] -13.6% | [4] 19% | [5] 18.2% | [6] 14.8%

CCCCCCCCCCCCCCCCCC(=O)OCC(CO)OC(=O)CCCCCCCCCCCCCCCCC (configuration not stated)
inactive: [1] 4.45% | [2] -9.65% | [3] 7.3% | [4] 6.95% | [5] 34.1% | [6] 29.7%

CCSC(C(O)C(O)C(O)C(O)CO)n1cnc2c(SC)ncnc21 (configuration not stated)
inactive: [1] 20.1% | [2] -15.3% | [3] 1.05% | [4] -26% | [5] -4.95% | [6] -3.85%

CC1=CC(=O)CC(C(C)C)C1 (configuration not stated)
inactive: [1] 15.5% | [2] -7.5% | [3] 22.8% | [4] -5.95% | [5] 1.95% | [6] 5.2%

Cc1cc[n+](CC(=O)c2ccc(Br)cc2)cc1
inactive: [1] 22.8% | [2] 12.7% | [3] 18.4% | [4] 22.9% | [5] 4.35% | [6] 54.5%

O=CC(=C\c1cccs1)/C(C=O)=C\c1cccs1
active: [1] 99.3% | [2] 99.5% | [3] 99.5% | [4] 99.1% | [5] 99.4% | [6] 88.5%

Cc1ccccc1C(=O)OC1CCCC1
inactive: [1] 13.1% | [2] -1.45% | [3] 2.95% | [4] -19.4% | [5] 8.1% | [6] 0.5%

CN1C2CCC1/C(=C/c1cccc3c1OCO3)C(=O)/C2=C\c1cccc2c1OCO2
inactive: [1] 27.8% | [2] 19.8% | [3] 20.4% | [4] -52% | [5] 32.3% | [6] 27.1%

O=C(NNCCO)C(O)C(O)C(O)C(O)CO (configuration not stated)
inactive: [1] -31.4% | [2] 7.15% | [3] 2.95% | [4] 5.25% | [5] -4.7% | [6] 13.2%

CN(C)C(CN)CC1=C(CC(CN)N(C)C)CCC1 (configuration not stated)
inactive: [1] -15.5% | [2] 5.25% | [3] -5.5% | [4] -1% | [5] -5.25% | [6] 17.6%

CC1C2(c3ccccc3)C(C(=O)c3ccccc3)NC(c3ccccc3)C12c1ccccc1 (configuration not stated)
inactive: [1] 46% | [2] 6.35% | [3] 28.2% | [4] 18.9% | [5] 2.2% | [6] 34.6%

COc1ccccc1NC(=O)CC(C)=O
inactive: [1] 7% | [2] -5.9% | [3] 7.8% | [4] -11.6% | [5] -15.8% | [6] -8.5%

CCOC(=O)c1c(/C=N\Nc2ccccc2)nc2ccccc2c1-c1ccccc1
inactive: [1] 11.7% | [2] 0.6% | [3] -2.9% | [4] -6.5% | [5] -30.8% | [6] -7.4%

CC(C)(C)c1ccc(O)c(CN(Cc2cc(C(C)(C)C)ccc2O)c2ccccc2)c1
inactive: [1] 44.4% | [2] 26.9% | [3] 21.6% | [4] -2.2% | [5] 62% | [6] 54.8%

CCCCOC(=O)C(=O)C(CC(CC)C(=O)c1ccccc1)C(=O)C=C(C)C (configuration not stated)
inactive: [1] -28.9% | [2] -8.5% | [3] -9.55% | [4] -15.2% | [5] -13.6% | [6] 15.2%

CC(C)C(NC(=O)OC(C)(C)C)C(=O)O (configuration not stated)
inactive: [1] -11.3% | [2] 1.2% | [3] 14.7% | [4] -66.3% | [5] 9.45% | [6] -6.9%

CN(N=Nc1ccc(C#N)cc1)C(C)(C)C
inactive: [1] 3.3% | [2] -5.3% | [3] 6.5% | [4] -5.85% | [5] -2.35% | [6] 5.55%

CCC[C@H]1C(=O)N=C(N)N1C(=O)OCc1ccccc1
inactive: [1] 0.9% | [2] 2.9% | [3] -5.5% | [4] -28.3% | [5] -3.3% | [6] -7%

COc1cccc(NC(=O)c2cccc(C(=O)Nc3cccc(OC)c3)c2)c1
inactive: [1] 7% | [2] 5.55% | [3] 4.15% | [4] -32.8% | [5] -2.6% | [6] 35%

C=C1C[C@]23CC[C@@H]4C(CO)(CO)CC(=O)C[C@]4(C)[C@@H]2C(O)C[C@H]1C3 (some centres not stated)
inactive: [1] 30.6% | [2] 17.9% | [3] 17.8% | [4] -5.05% | [5] 7.05% | [6] 30.9%

O=c1[nH]c2ccccc2c2ccc(Br)cc12
inactive: [1] 17.4% | [2] -6.1% | [3] -2.65% | [4] 7.3% | [5] -3% | [6] 18.5%

CCCCOc1ccc(C(=O)C(C(c2ccccc2)N2CCOCC2)N2CCOCC2)cc1 (configuration not stated)
inactive: [1] -7.8% | [2] -4.85% | [3] -9.4% | [4] -6.8% | [5] -12.2% | [6] 9.2%

CCOC(=O)c1ccc(NC(=O)Oc2ccc(C=O)cc2OC)cc1
inactive: [1] 5.7% | [2] 5.3% | [3] 7.85% | [4] 11% | [5] 20.1% | [6] 7.2%

O=C1NC(Cc2ccc(O)cc2)C(=O)N2CCCC12 (configuration not stated)
inactive: [1] 1.25% | [2] -3% | [3] -34.6% | [4] 0.4% | [5] -18.2% | [6] -14.2%

CCOC(=O)CCCCCC(=O)OCC
inactive: [1] 4% | [2] 0.25% | [3] -2.7% | [4] 4.1% | [5] 12.8% | [6] 1.8%

COc1ccc2c(c1)c1cc(OC)ccc1n2CCCCOc1ccc(-c2c3ccccc3c(-c3ccc(OCCCCn4c5ccc(OC)cc5c5cc(OC)ccc54)cc3)c3ccccc23)cc1
inactive: [1] 29.1% | [2] 1.85% | [3] -1.1% | [4] 23.9% | [5] 7.9% | [6] 29.6%

CC(=O)OC1CCCCCCC1
inactive: [1] -13.2% | [2] 14.6% | [3] 15.5% | [4] -3.2% | [5] 19.5% | [6] 6.05%

O=C(NO)Oc1cccc2ccccc12
inactive: [1] 9.7% | [2] 0.55% | [3] 0.25% | [4] 6.75% | [5] -3.3% | [6] 5.85%

Cc1ccc(N2C(=O)CSC2=S)cc1C
inactive: [1] -1.7% | [2] -15.7% | [3] -30% | [4] -38% | [5] -29% | [6] -9.5%

CCC(=O)Nc1nn[nH]n1
inactive: [1] -11.5% | [2] -1.5% | [3] -3.75% | [4] 4.75% | [5] 7.9% | [6] -2.15%

Cc1ccc(NC(=O)CSc2nnc(Cc3ccccc3)o2)cc1
inactive: [1] -15.4% | [2] -4.35% | [3] -18.5% | [4] -20.1% | [5] -3.65% | [6] -25.6%

CCCCCCCCCC/C=C/c1c(C)[nH]c2ccccc2c1=O
inactive: [1] -11.9% | [2] 8.7% | [3] -6.3% | [4] -6.5% | [5] -8.45% | [6] -11.1%
